Bioassay records: PubChem BioAssay, Sanford-Burnham Center for Chemical Genomics
iPSC survival up: hiPSC single-cell survival enhancement. ATPlite luminescence; 100% = ROCK inhibitor wells, 0% = DMSO. survival enhancement, % at 20 µM. 360,000 compounds, 0.044% hits. AID 602274; in the data active = survival enhancement above about 18%;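 also: cells exposed to compounds for 16 hours before the ATP read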
CF NFkB inh: cystic fibrosis NF-kB activation inhibition | KKLEB NF-kB-GFP reporter, PAF-induced, GFP fluorescence overnight | inhibition, % at 5 µM | 360,000 compounds, 0.86% hits | AID 588850;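 active = at least 50% inhibition at 5 µM, scaled per plate between neutral and stimulator controls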;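 also: PAF is a Pseudomonas aeruginosa culture filtrate used as stimulus; plate controls were PAF-stimulated DMSO wells for no effect and unstimulated DMSO wells for full effect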
TRAIL sens C8: caspase-8 TRAIL sensitization. NB7+C8 cells + TRAIL, ATPlite viability luminescence. inhibition (viability loss, TRAIL sensitization), % at 10 µM. 360,000 compounds, 1% hits. AID 624354;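 active = compounds causing at least 50% loss of cell viability in the single-dose screen, relative to plate controls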
HIF-2a inh: HIF-2a inhibition. inhibition, % at 18.8 µM. AID 624352. 786-0 RCC cells HIF-2a reporter, luciferase luminescence, overnight. 360,000 compounds, 0.72% hits;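 active = inhibition of the luminescence signal of 40% or more relative to plate controls, in a single-dose primary screen at 18.75 µM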
KKLEB tox: reduces viability of KKLEB cystic fibrosis airway cells | KKLEB CF airway cells viability, ATPlite luminescence, overnight; active compounds read low; cells stimulated with P. aeruginosa culture filtrate | activity change (cytotoxicity), % at 5 µM | 360,000 compounds, 0.36% hits | AID 602141;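 active = corrected activity change at or below -50% at 5 µM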
PPC-1+TRAIL kill: kills PPC-1 cancer cells in the presence of TRAIL; PPC-1 cells + TRAIL, ATPLite viability luminescence; cell killing (% activity), % at 4 µM or 5 µM; 220,000 compounds, 0.41% hits; AID 1443;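 active = cell killing above 50% in the first pass at 4 µM, then a duplicate retest at 5 µM averaging 50% or more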;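 also: plate controls were cells with TRAIL plus DMSO for no effect and medium-only wells lacking cells for full effect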
An asterisk follows results filed as active; . = not tested or not shown. A selection: hits, their analogues and other compounds. The true share with any hit is near 2.2%.

SMILES	iPSC survival up	CF NFkB inh	TRAIL sens C8	HIF-2a inh	KKLEB tox	PPC-1+TRAIL kill
O=C1c2cccc3c([N+](=O)[O-])ccc(c23)C(=O)N1c1ccccn1	-2	-25	51*	26	-2	4
O=C(NCCc1c[nH]c2ccccc12)c1cc([N+](=O)[O-])cc([N+](=O)[O-])c1	0	-20	-4	15	7	.
N#C/C(=C(/O)COc1ccc(Cl)cc1)c1nc2ccccc2s1	1	50*	-5	-64	-34	0
CCNC(=O)C1CCCN(C(=O)c2ccc(C(=O)OC)cc2)CC1 (centres undefined)	6	-8	-5	5	-12	.
Nc1c(S(=O)(=O)c2cccs2)c2nc3ccccc3nc2n1/N=C/c1cccc(O)c1	-2	-10	20	40*	10	-7
O=C1C=CC2(O[C@H](c3ccccc3)[C@@H](c3ccccc3)O2)[C@H](Sc2ccccc2O)C1	1	89*	46	89*	-86*	.
CC(C)Nc1nc(Nc2ccc(C#N)cc2)c2sccc2n1	-1	22	7	8	-17	.
CC(=O)c1sc(NC(=O)c2cc(=O)c3ccccc3o2)nc1C	0	4	54*	-112	1	38
CC(C)n1ncc2c(C(=O)Nc3ccccc3SCC(N)=O)cc(C3CC3)nc21	0	8	4	24	-22	.
O=C(/C=C/Nc1ccc(F)c(F)c1)c1cccs1	-3	-6	38	-194	-4	22
O=c1cc(-c2ccccc2Cl)oc2c(NS(=O)(=O)c3cccs3)ccc(O)c12	-1	52*	-11	-12	-15	11
Cc1ccc(N2C(N)=NC(N)=NC2(C)C)c(C)c1	-1	5	72*	8	-2	-30
Cc1c(CCC(=O)N[C@@H](C)C(=O)O)c(=O)oc2cc3oc4c(c3cc12)CCCC4	0	-1	-12	76*	-2	.
CC(=O)Nc1cc(NC(C)=O)cc(C(=O)OC(C)C(=O)Nc2ccc(S(=O)(=O)N3CCCC3)cc2)c1 (centres undefined)	1	-1	-1	19	-6	.
COc1ccc(-c2cc3nc[nH]c(=O)c3s2)cc1	-6	2	61*	-150	-12	48
CC(C)CC(=O)/C=C/n1c(=S)oc2ccccc21	12	92*	-6	91*	-77*	18
O=C(OCn1ncc(Br)c(Br)c1=O)c1ccccc1Cl	35*	91*	93*	92*	-96*	31
CCCCCN(C(=O)CCC(=O)OCC(=O)Nc1ccc(C)cc1F)c1c(N)n(CCCC)c(=O)[nH]c1=O	0	14	2	3	-2	.
Clc1cccc(Cl)c1/C=C/c1nc2ccccc2[nH]1	-3	-16	68*	-240	-36	47
Cc1ccccc1NC(=O)c1c(C)[nH]c(=S)c(C#N)c1-c1ccco1	-1	0	-10	5	-2	60*
CC1OC(COCc2ccccc2)Cc2[nH][nH]c(=O)c21 (centres undefined)	1	.	-7	-13	.	.
Cc1ccc(NC(=O)CSc2nc3ccc(Nc4nc(N5CCOCC5)nc(N5CCOCC5)n4)cc3s2)cc1	0	50	55*	11	-42	.
N/C(=N\OC(=O)c1ccc(Br)cc1)c1ccccc1	-1	-6	84*	-262	-8	2
CC1CCN(C(=O)c2[nH]cnc2C(=O)NCC(=O)OC(C)(C)C)CC1	26*	-15	-3	7	12	.
COC(=O)c1ccccc1NC(=O)c1cc(-c2ccc(O)cc2)on1	2	8	51*	-32	-12	-7
SMILES	iPSC survival up	CF NFkB inh	TRAIL sens C8	HIF-2a inh	KKLEB tox	PPC-1+TRAIL kill
CCCCCCCCCC[n+]1cccc2c3ccccc3ccc21	-3	49	44	7	-50*	36
COc1ccc(C(=O)O/N=C(\N)c2ccc(Br)cc2)cc1	0	-11	70*	-160	-3	.
Cc1cc(C(=O)CCl)c(C)n1-c1ccon1	-2	58*	-4	-1	9	18
CC(=O)Oc1c(C)c(C)c2c(c1C)CC[C@@](C)(CCC[C@H](C)CCC[C@H](C)CCCC(C)C)O2	0	13	7	13	9	.
Cc1ccc(OCc2cc(C(=O)N(C)CCc3nc4ccccc4[nH]3)no2)cc1C	0	-2	11	-87	-8	.
O=[N+]([O-])c1cc(NCCO)c(N2CCCCCC2)c2nonc12	0	-6	-3	22	0	.
CN1CCN(CC(O)COc2ccc(OCC(O)CN3CCN(C)CC3)cc2)CC1 (centres undefined)	6	-2	-3	11	8	-12
CC(OC(=O)c1ccccn1)C(=O)Nc1ccc2c(c1)OCCO2 (centres undefined)	0	7	11	-1	-3	.
Cc1ccc(C(=O)Nc2ccc(N3CCN(C)CC3)cc2)cc1	-1	-13	4	-195	6	.
COc1ccc(-c2cc(C(=O)OCC(=O)N3CCOCC3)c3ccccc3n2)cc1	-3	-12	62*	-110	7	.
O=[N+]([O-])c1ccc(N/N=C/c2cn(-c3ccccc3)nc2-c2ccccc2)cc1	1	-7	19	-89	-1	14
CCOC(=O)/C(C#N)=C/c1cc(C)n(-c2ccccc2)c1C	-1	2	50*	-80	2	42
Cc1ccc(S(=O)(=O)NC(=O)NC2=NC(C)(C)N(c3ccc(Cl)c(Cl)c3)C(N)=N2)cc1	0	-26	82*	13	-1	.
NS(=O)(=O)c1ccc(N/N=C/c2cn(-c3ccccc3)nc2-c2ccccc2)c([N+](=O)[O-])c1	0	1	54*	12	-3	28
COCCCn1c(C(=O)N2CCOCC2)cc2c(=O)n3cccc(C)c3nc21	1	5	-7	16	-4	.
CC(C)C(=O)Nc1c2c(nn1-c1ccc(F)cc1)CS(=O)(=O)C2	0	-3	-9	10	0	.
Cn1c(SCC(=O)N2CCCC2=O)nc2ccccc2c1=O	-2	9	7	15	-8	.
COC(=O)c1cc(NC(=O)Cc2cccs2)cc(C(=O)OC)c1	1	-5	-9	-1	-3	.
Cc1cc(-c2nc3ccccc3s2)ccc1N	-2	-32	72*	-26	-29	.
CN1CCN(c2ccccc2NC(=O)c2ccc([N+](=O)[O-])o2)CC1	0	32	60*	-1	-15	.
COc1cc(OC)c(NC(=O)CN(C)S(=O)(=O)c2ccc(-c3ccc(=O)[nH]n3)s2)cc1Cl	0	8	3	-10	0	.
N/C(=N\OC(=O)c1ccccc1Cl)c1ccncc1	-1	-18	21	-329	13	19
O=c1[nH]c(/C=C/c2ccccc2Cl)nc2ccccc12	0	-22	64*	-184	-36	.
COc1ccc(C(=O)Nc2ccc(Oc3ncnc4sc(-c5ccccc5)cc34)cc2)cc1OC	-1	-3	10	10	-6	8
O=C1NC[C@H](CC2CCCCC2)N(CCc2cc(C(F)(F)F)cc(C(F)(F)F)c2)C1=O	-2	.	25	9	.	.
